Here are results for eleven compounds from ChEMBL document CHEMBL2218924, “A broad activity screen in support of a chemogenomic map for kinase signalling research and drug discovery” (Biochem J, 2013).

Test [1] addresses T1, Mitogen-activated protein kinase kinase kinase 7 (Homo sapiens) (UniProt O43318).
T1 sequence (whole entry): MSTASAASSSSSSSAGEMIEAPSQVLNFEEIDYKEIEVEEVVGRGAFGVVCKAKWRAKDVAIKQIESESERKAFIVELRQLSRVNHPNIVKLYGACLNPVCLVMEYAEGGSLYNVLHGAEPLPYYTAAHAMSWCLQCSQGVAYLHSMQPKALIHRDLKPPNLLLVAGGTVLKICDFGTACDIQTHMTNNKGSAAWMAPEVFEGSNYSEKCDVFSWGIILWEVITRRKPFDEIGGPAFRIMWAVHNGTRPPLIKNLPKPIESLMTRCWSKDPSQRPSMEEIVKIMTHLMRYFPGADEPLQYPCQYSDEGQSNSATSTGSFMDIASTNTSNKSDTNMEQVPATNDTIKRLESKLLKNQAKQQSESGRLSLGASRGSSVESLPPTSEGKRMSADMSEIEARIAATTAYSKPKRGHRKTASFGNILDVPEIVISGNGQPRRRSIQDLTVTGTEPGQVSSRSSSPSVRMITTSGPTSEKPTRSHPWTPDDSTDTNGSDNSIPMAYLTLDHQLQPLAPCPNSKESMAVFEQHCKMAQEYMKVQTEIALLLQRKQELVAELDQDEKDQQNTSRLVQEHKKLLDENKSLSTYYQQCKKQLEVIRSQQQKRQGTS
Particulars: at 10 µM.

The target in test [2] is T2, Serine/threonine-protein kinase TAO2 (Homo sapiens) (UniProt Q9UL54).
T2 sequence (whole entry): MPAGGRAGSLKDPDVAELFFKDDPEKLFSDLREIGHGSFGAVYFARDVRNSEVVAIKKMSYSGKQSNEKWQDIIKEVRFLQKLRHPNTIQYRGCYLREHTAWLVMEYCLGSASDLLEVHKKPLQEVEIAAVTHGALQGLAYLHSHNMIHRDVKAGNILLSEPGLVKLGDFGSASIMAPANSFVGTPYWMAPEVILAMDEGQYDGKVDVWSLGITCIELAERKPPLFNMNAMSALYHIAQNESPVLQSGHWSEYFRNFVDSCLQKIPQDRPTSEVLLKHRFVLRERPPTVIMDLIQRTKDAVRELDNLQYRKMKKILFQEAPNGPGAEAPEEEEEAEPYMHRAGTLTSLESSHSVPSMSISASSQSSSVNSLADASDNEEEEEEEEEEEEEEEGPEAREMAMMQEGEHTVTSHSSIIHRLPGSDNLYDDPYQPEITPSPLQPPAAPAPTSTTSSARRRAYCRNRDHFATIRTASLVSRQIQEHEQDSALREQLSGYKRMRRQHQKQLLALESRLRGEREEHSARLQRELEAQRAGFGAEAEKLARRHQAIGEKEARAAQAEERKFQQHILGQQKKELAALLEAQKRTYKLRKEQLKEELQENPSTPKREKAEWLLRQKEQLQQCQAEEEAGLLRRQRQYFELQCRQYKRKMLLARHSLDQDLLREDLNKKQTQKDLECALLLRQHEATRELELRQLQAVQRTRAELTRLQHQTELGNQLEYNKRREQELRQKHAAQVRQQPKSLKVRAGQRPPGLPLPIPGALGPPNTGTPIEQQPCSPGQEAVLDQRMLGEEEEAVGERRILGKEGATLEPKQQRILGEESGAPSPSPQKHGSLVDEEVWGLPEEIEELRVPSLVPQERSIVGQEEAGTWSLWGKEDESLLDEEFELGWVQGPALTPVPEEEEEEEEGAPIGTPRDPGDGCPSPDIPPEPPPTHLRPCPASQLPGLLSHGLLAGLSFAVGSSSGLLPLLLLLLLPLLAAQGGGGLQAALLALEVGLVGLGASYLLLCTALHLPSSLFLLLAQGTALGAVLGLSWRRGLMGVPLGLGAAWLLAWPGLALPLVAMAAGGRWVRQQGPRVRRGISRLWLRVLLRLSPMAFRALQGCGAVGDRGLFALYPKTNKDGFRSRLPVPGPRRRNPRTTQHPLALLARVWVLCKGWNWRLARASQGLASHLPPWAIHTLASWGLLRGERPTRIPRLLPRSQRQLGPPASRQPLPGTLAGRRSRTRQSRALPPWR
Particulars: at 10 µM.

In test [3] the target is T3, Serine/threonine-protein kinase TAO1 (Homo sapiens) (UniProt Q7L7X3).
T3 sequence (whole entry): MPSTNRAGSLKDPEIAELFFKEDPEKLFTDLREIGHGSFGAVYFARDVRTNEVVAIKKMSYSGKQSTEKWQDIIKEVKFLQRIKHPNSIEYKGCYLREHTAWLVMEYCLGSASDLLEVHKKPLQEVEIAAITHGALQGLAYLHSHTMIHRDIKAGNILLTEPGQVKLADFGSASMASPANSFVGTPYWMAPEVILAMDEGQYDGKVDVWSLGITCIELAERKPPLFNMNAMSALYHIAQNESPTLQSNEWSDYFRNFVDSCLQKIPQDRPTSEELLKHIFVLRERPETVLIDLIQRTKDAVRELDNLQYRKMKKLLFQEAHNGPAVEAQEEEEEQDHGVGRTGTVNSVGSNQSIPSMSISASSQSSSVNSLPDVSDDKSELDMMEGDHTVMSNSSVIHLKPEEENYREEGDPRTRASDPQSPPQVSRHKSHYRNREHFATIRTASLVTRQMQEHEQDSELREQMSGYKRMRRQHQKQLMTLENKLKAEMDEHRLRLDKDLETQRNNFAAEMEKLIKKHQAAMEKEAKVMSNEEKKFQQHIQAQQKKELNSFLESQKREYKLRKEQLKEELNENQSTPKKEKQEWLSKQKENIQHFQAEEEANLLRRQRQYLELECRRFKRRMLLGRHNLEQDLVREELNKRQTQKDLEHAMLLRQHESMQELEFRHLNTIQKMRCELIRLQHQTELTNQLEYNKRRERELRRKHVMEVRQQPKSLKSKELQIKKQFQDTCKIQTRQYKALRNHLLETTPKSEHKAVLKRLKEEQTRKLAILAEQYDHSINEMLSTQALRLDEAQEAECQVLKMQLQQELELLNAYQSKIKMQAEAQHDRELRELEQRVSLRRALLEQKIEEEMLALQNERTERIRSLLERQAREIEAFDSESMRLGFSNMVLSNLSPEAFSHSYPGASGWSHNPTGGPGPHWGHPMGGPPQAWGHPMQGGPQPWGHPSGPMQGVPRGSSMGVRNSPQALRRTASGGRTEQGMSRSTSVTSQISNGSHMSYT
Particulars: at 10 µM.

The target in test [4] is T2, Serine/threonine-protein kinase TAO2 (Homo sapiens). Particulars: at 1 µM.
Test [5] concerns the target T4, Serine/threonine-protein kinase TAO3 (Homo sapiens) (UniProt Q9H2K8).
T4 sequence (whole entry): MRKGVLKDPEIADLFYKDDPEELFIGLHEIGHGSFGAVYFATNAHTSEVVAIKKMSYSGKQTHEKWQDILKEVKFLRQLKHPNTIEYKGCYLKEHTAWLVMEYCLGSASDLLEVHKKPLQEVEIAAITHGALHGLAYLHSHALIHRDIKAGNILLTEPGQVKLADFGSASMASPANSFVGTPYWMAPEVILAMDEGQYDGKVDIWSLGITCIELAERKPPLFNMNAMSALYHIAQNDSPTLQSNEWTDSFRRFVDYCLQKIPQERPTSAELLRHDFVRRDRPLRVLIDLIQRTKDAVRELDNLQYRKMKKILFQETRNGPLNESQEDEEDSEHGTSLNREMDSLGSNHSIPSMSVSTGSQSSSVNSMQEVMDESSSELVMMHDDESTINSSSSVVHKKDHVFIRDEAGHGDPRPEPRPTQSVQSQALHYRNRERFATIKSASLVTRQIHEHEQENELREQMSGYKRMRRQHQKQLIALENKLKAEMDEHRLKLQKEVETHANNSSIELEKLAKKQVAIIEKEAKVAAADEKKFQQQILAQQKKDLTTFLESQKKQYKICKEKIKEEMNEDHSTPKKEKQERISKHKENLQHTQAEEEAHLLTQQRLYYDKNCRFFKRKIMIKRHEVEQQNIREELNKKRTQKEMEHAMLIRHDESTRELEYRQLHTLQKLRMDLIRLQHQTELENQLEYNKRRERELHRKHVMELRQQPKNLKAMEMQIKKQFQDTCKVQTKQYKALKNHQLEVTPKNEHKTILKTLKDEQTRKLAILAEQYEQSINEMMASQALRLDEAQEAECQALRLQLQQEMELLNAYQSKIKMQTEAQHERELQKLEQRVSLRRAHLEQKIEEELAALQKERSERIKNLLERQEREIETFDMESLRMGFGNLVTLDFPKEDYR
The conditions noted are these: at 1 µM.

The target of test [6] is T4, Serine/threonine-protein kinase TAO3 (Homo sapiens). The conditions noted are these: at 10 µM.
Test [7] has as its target T5, Serine/threonine-protein kinase TBK1 (Homo sapiens) (UniProt Q9UHD2).
T5 sequence (whole entry): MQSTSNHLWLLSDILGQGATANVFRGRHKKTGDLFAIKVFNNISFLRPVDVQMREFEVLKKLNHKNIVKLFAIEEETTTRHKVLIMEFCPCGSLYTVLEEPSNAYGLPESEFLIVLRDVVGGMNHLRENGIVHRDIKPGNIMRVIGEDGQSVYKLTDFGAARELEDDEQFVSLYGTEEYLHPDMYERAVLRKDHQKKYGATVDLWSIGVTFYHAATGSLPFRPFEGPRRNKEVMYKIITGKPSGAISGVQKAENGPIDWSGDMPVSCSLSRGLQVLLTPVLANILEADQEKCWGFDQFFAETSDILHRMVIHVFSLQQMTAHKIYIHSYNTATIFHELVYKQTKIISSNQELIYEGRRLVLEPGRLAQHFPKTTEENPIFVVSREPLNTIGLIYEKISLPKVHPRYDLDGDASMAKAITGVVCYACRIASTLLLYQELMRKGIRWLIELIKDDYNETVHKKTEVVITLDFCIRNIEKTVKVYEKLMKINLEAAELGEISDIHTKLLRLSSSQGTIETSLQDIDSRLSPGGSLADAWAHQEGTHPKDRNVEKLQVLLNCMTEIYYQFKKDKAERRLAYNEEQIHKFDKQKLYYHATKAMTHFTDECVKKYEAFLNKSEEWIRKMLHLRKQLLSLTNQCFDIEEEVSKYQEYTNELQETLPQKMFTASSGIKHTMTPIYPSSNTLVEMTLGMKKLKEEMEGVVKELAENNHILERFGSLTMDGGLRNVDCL
The conditions noted are these: at 1 µM.

Test [8] deals with T3, Serine/threonine-protein kinase TAO1 (Homo sapiens). Particulars: at 1 µM.
Test [9] has as its target T1, Mitogen-activated protein kinase kinase kinase 7 (Homo sapiens). The conditions noted are these: at 1 µM.

In the case of `Nc1nccc(-c2c(-c3ccc(F)cc3)ncn2C2CCNCC2)n1`, the residual activity in [1] amounted to 79%; in test [2], 80%.
As for `COc1cc2nccc(Oc3ccc(NC(=O)Nc4cc(C)on4)c(Cl)c3)c2cc1OC`, the residual activity in test [3] was 52%; in [4], 73%; in test [2] it was 43%; in test [5], 82%; in test [6], 57%; in test [7], 82%.
With `O=C1Cc2c([nH]c3ccc([N+](=O)[O-])cc23)-c2ccccc2N1`, the results for the residual activity in test [8], in [3] and in [7] were 54%, 30% and 51%, respectively.
In the case of `CC(C)N(CCC(=O)c1ccc2ccccc2c1)Cc1ccccc1`, the residual activity came to 87% in [9]; 86% in test [1]; 100% in test [4]; 88% in test [2]; 52% in [7].
Turning to `N#Cc1c(NC(=O)c2cccc3ccccc23)sc2c1CCCC2`, the residual activity in [1] stood at 93%; in test [3], 93%; in [2] it was 99%; in test [6] it was 88%; in [7], 67%.
For the compound `Cc1cc(C)c(/C=C2\C(=O)Nc3ccccc32)[nH]1`, the results for the residual activity in [9], in test [1] and in test [2] were 76%, 71% and 105%, respectively.
Turning to `COc1ccc(CNC(=O)Nc2ncc([N+](=O)[O-])s2)cc1`, the results for the residual activity in test [1] and in test [7] were 79% and 59%, respectively.
For the compound `NC(=O)c1ccc(-c2nc(-c3ccc4c(c3)OCCO4)c(-c3ccccn3)[nH]2)cc1`, the residual activity in test [8] was 96%; in [3], 80%; in test [4], 100%; in test [2], 93%; in [7], 83%.
As to `COc1ccc(COc2ccc(Cc3cnc(N)nc3N)cc2OC)cc1`, the values for the residual activity in test [4], in [2] and in [7] were 100%, 79% and 61%, respectively.
For the compound `Nc1n[nH]c2nc3ccccc3nc12`, the residual activity in test [9] was 91%; in [1], 74%; in test [3], 75%; in test [4], 93%; in test [2], 85%; in test [7], 78%.
As for `Cn1sc(=O)n(Cc2ccccc2)c1=O`, the residual activity came out at 85% in test [9]; 79% in test [1]; 87% in test [8]; 85% in test [3]; 95% in [4]; 91% in test [2]. Further, the residual activity in [5] came to 91%; in test [6], 91%; in test [7], 61%.
